Measurements taken from PubChem BioAssay (NCATS).
Several values for one entry are separate records, joined by “and”; a condition that tells them apart may be missing. Equal entries are not always repeated. Records with an inconclusive call do not appear. A structure can be active in one record and inactive in another. Activity calls are given as the source filed them. Calls follow the shape of the dose curve; as a rule, active = well fitted curve in the direction sought with a large enough effect; inconclusive = small, poorly fitted or top-dose-only effect, or another doubt; inactive = no such curve, though single readings can be large; an effect the other way counts as inactive or inconclusive.

Assays:
[1] = qHTS assay for measurement of the activity of small molecule inhibitors on Zika virus induced Caspase-3 activity in human iPSC derived neural progenitor cells (hNPCs) (AID 1224857); also: nearly all actives have a fitted effect of over 65% in size
Method in brief: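 Human iPSC-derived neural progenitor cells pretreated 1 hr with compounds, then infected with Zika virus (2 FFU/cell) for 6 hours at 37 C. Caspase-3/7 measured by Caspase-Glo luminescence; % inhibition calculated from induction scaled to uninfected (0%) and infected (100%) wells.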

[2] = qHTS assay for measurement of the activity of small molecule inhibitors on Zika virus induced Caspase-3 activity in human astrocytoma cells (AID 1224859)
Method in brief: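 SNB-19 astrocytoma cells, 250/well, pretreated 1 h with compounds, then Zika virus at 2 FFU/cell for 6 h at 37 C; Caspase-Glo 3/7 luminescence after 30 min; percent inhibition normalised to uninfected and infected controls.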

[3] = qHTS Screen of the MIPE 4.0 Collection Against Ewings Sarcoma (RDES) (AID 1259252); also: nearly all actives have a fitted effect of over 35% in size; also: potency is read from the fitted curve at half-maximal effect
Method in brief: (§1)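 Dose series incubated 48 h with cells in RPMI plus 5% FBS, glutamine and penicillin/streptomycin; cell viability then quantified via CellTiter-Glo.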

[4] = qHTS Screen of the MIPE 4.0 Collection Against Ewings Sarcoma (TC71) (AID 1259253); also: nearly all actives have a fitted effect of over 40% in size; also: potency is read from the fitted curve at half-maximal effect
Method in brief: as §1

[5] = qHTS Screen of the MIPE 4.0 Collection Against Ewings Sarcoma (EW8) (AID 1259255); also: nearly all actives have a fitted effect of over 35% in size; also: potency is read from the fitted curve at half-maximal effect
Method in brief: as §1

[6] = qHTS Screen of the MIPE 4.0 Collection Against Ewings Sarcoma (TC32) (AID 1259256); also: nearly all actives have a fitted effect of over 45% in size; also: potency is read from the fitted curve at half-maximal effect
Method in brief: as §1

[7] = NS1 protein of Zika virus - qHTS assay to identify small molecule inhibitors in human HEK 293 cells (AID 1347053); also: nearly all actives have a fitted effect of over 55% in size; also: potency is read from the fitted curve at half-maximal effect
Method in brief: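 HEK 293; 20 h pre-culture, 37 C/5% CO2; cpd 1 h pre-infection; ZIKV MR766, MOI = 0.5, 24 h, 37 C; TR-FRET NS1 readout (two anti-NS1 Abs); norm. to no-virus vs infected.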

[8] = Identifying Small Molecule Inhibitors of Pancreatic Cancer Stem Cells (A2780, Spheroid) (AID 1259357); settings: Potency: A2780 spheroid viability;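 also: potency is read from the fitted curve at half-maximal effect; compound exposure lasted 48 h before the ATP luminescence read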
Method in brief: (§2)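 Monolayer and spheroid cultures are compared. Spheroids form over 14 days in stem cell medium on hydrogel-coated low-attachment plates, then are exposed to compound for 48 h before CellTiter-Glo luminescence.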

[9] = Identifying Small Molecule Inhibitors of Pancreatic Cancer Stem Cells (SN12C, Adherent) (AID 1259358);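 also: cell survival measured after 48 h of compound exposure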; also: potency is read from the fitted curve at half-maximal effect
Method in brief: (§3)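 Endpoint: ATP-based luminescence, 48 h drug exposure. Bortezomib at 9.2 uM final as full-kill control; DMSO vehicle as negative control; activity normalized between vehicle and cell-free wells.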

[10] = Identifying Small Molecule Inhibitors of Pancreatic Cancer Stem Cells (SN12C, Spheroid) (AID 1259360); settings: Potency: SN12C spheroid viability; also: potency is read from the fitted curve at half-maximal effect
Method in brief: as §2

[11] = Identifying Small Molecule Inhibitors of Pancreatic Cancer Stem Cells (Panc1, Adherent) (AID 1259362); settings: Potency: viability; also: potency is read from the fitted curve at half-maximal effect
Method in brief: (§4)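 After a 4 h attachment period, compounds were pinned into wells and cultures held 48 h under standard incubator conditions. Viability was then measured as CellTiter-Glo luminescence following 10 min at room temperature.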

[12] = P-glycoprotein substrates identified in KB-8-5-11 adenocarcinoma cell line, qHTS therapeutic library screen (AID 1346987); also: nearly all actives have a fitted effect of over 65% in size; also: potency is read from the fitted curve at half-maximal effect
Method in brief: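 Steps: plate 500 KB-8-5-11 cells/well in DMEM + 10% FCS (colchicine removed); pin compounds in dose-response; incubate 72 h, 37 degree C, 5% CO2; add CellTiter-Glo, 5 min; read luminescence.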

[13] = Identifying Small Molecule Inhibitors of Pancreatic Cancer Stem Cells (A278, Adherent) (AID 1259361);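 also: viability read after 48 h compound exposure; nearly all actives have a fitted effect of over 35% in size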
Method in brief: as §3

[14] = P-glycoprotein substrates identified in KB-3-1 adenocarcinoma cell line, qHTS therapeutic library screen (AID 1346986); also: nearly all actives have a fitted effect of over 60% in size;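 also: potency is read from the fitted curve at half-maximal effect; potency is for cytotoxicity meaning loss of cell viability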
Method in brief: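 KB-3-1 parental and colchicine-selected P-gp-overexpressing KB-8-5-11 cells (colchicine omitted during assay), 500 cells/well, dosed in dose-response for 72 h at 37 °C; CellTiter-Glo luminescence. Cytotoxic: curve class -1.1 to -2.4, max response >50%, AC50 < 10 uM.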

[15] = Identifying Small Molecule Inhibitors of Pancreatic Cancer Stem Cells (Panc1, Spheroid) (AID 1259359);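 also: potency is read from the fitted curve at half-maximal effect; compound exposure lasted 48 h before reading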
Method in brief: as §4

Row | Structure (SMILES) | Potency [1] | Potency [2] | Potency [3] | Potency [4] | Potency [5] | Potency [6] | Potency [7] | Potency [8] | Potency [9] | Potency [10] | Potency [11] | Potency [12] | IC50 (viability decrease) [13] | Potency [14] | Potency [15]
1 | Clc1cccc(-n2nnnc2NCc2ccccc2Oc2ccccn2)c1Cl | inactive | inactive | inactive | inactive | inactive | inactive | inactive |  |  |  |  |  |  |  | 
2 | COc1cc2c(cc1-c1c(C)noc1C)ncc1[nH]c(=O)n([C@H](C)c3ccccn3)c12 | inactive | inactive | 6620 nM (active) | 4690 nM (active) | 18700 nM (active) | 4690 nM (active) | inactive |  |  |  |  |  |  |  | 
3 | Nc1ccc(C(=O)c2cc3c(ccc4ccccc43)[nH]2)cc1 | inactive | inactive |  | 3320 nM (active) | 1870 nM (active) | 1870 nM (active) | 18700 nM (active) | 2090 nM (active) | inactive | inactive | 2960 nM (active) | 1.18 µM (active) |  |  | 
4 | NC(=O)Nc1cc(-c2cccc(F)c2)sc1C(=O)N[C@H]1CCCNC1 | inactive | inactive |  | 93.5 nM (active) | 166 nM (active) | 83.3 nM (active) | 264 nM (active) | 18700 nM (active) | 8330 nM (active) |  |  | 14.8 µM (active) and 7.31 µM (active) | 1050 nM (active) |  | 
5 | O=C(Cc1ccc(-c2ccc(OCCN3CCOCC3)cc2)cn1)NCc1ccccc1 | inactive | inactive | 23.5 nM (active) | 37.2 nM (active) | 23.5 nM (active) |  | 74.3 nM (active) |  |  |  |  | 18.7 nM (active) and 580 nM (active) |  |  | 
6 | CNC(=O)c1ccccc1Nc1nc(Nc2ccc(N3CCOCC3)cc2OC)ncc1Cl | inactive | inactive | 11800 nM (active) | 1320 nM (active) | 1480 nM (active) |  |  |  |  |  |  | 1.87 µM (active) and 1.64 µM (active) |  |  | 
7 | CN(C)c1nc(Cc2ccc(NC(=O)c3ccc4ccccc4c3)cc2)nc(Cl)c1CC(=O)O | inactive | inactive | inactive | inactive | inactive |  | inactive |  |  |  |  | inactive |  | inactive | 
8 | Cc1ccc(NC(=O)C2(c3ccc4c(c3)OC(F)(F)O4)CC2)nc1-c1cccc(C(=O)O)c1 | inactive | inactive | 52.6 nM (active) | 37.2 nM (active) | 46.9 nM (active) |  | 37.2 nM (active) |  |  |  |  | 526 nM (active) and inactive |  | inactive | 
9 | CCN(CC)CCNC(=O)c1ccc2nc(-c3ccccc3)c(-c3ccc(CN4CCC(n5c(=O)[nH]c6ccccc65)CC4)cc3)nc2c1 | inactive | inactive | 23500 nM (active) | 23500 nM (active) | 16600 nM (active) |  | 3320 nM (active) |  |  |  |  | 3.72 µM (active) |  |  | 
10 | C=CC(=O)Nc1cc2c(Nc3ccc(F)c(Cl)c3)ncnc2cc1C#CC(C)(C)N1CCN(C)CC1 | inactive | inactive |  | 2640 nM (active) | 2350 nM (active) | 1320 nM (active) | 13200 nM (active) | 16600 nM (active) | 13200 nM (active) | 6620 nM (active) |  | 16.4 µM (active) | 6620 nM (active) | 9200 nM (active) | 5260 nM (active)
11 | CC(C)C[C@H](NC(=O)CNC(=O)c1cc(Cl)ccc1Cl)B(O)O | inactive | inactive | 264 nM (active) | 332 nM (active) | 148 nM (active) |  | 418 nM (active) |  | 132 nM (active) | 83.3 nM (active) |  | 1.32 µM (active) | 16.6 nM (active) |  | 93.5 nM (active)
12 | CN(C)CC=CC(=O)Nc1cc2c(Nc3ccc(F)c(Cl)c3)ncnc2cc1O[C@H]1CCOC1 | inactive | inactive | 18700 nM (active) | 16600 nM (active) | 20900 nM (active) |  | inactive |  |  | 23500 nM (active) |  | 9.35 µM (active) | 23500 nM (active) |  | 11800 nM (active)
13 | Cc1[nH]c2ccccc2c1CCNCc1ccc(C=CC(=O)NO)cc1 | inactive | inactive | 93.5 nM (active) | 83.3 nM (active) | 93.5 nM (active) |  |  |  | 235 nM (active) |  |  | 0.935 µM (active) | 118 nM (active) |  | 590 nM (active)
14 | CNC(=O)CN1CCC(Oc2cc3c(Nc4cccc(Cl)c4F)ncnc3cc2OC)CC1 | inactive | inactive | 14.8 nM (active) | 52.6 nM (active) | 105 nM (active) |  |  |  |  |  |  | inactive |  |  | 
15 | C1Cc2[nH]nc(-c3nn[nH]n3)c2C1 | inactive | inactive | inactive | inactive | inactive |  | inactive |  | inactive | inactive |  | inactive | inactive | inactive | 
16 | O=C(Nc1cc(C(F)(F)F)cc(C(F)(F)F)c1)c1cc(Cl)ccc1O | inactive | inactive | 1180 nM (active) | 1050 nM (active) | 2350 nM (active) |  | 2640 nM (active) | 526 nM (active) |  | 833 nM (active) |  | 187 nM (active) and 820 nM (active) |  |  | 372 nM (active)
